According to the antibiotic and cytotoxicity screens of Wong et al. (2023):
Among all 39,000 compounds or so, about 3,300 (8.5%) were called active. This excerpt belongs to a sample that is enriched for actives.

System: HepG2
Test: cytotoxicity call (relative viability < 0.9)
Details: 10 µM

SMILES	cytotoxicity call
CC(C)NC(=O)Nc1ccc2c(c1)CC(=O)N([C@@H](C)CO)C[C@@H](C)[C@H](CN(C)S(=O)(=O)c1cn(C)cn1)O2	inactive
C[C@@H]1CN([C@H](C)CO)C(=O)c2cccc(NC(=O)c3cnccn3)c2O[C@@H]1CN(C)Cc1ccc(C(=O)O)cc1	inactive
COc1ccc(S(=O)(=O)Nc2ccc3c(c2)C(=O)N([C@H](C)CO)C[C@@H](C)[C@H](CN(C)CC2CCCCC2)OCCCC[C@@H](C)O3)cc1	inactive
C[C@@H]1CN([C@@H](C)CO)C(=O)Cc2cc(NC(=O)Nc3ccc(F)cc3)ccc2O[C@H]1CN(C)Cc1ccc(C(=O)Nc2ccccc2N)cc1	inactive
COc1ccccc1NC(=O)N(C)C[C@@H]1Oc2ncc(C#CCN(C)C)cc2C(=O)N([C@@H](C)CO)C[C@H]1C	active
C[C@@H]1CN([C@@H](C)CO)C(=O)c2cc(NS(=O)(=O)c3ccc(Cl)cc3)ccc2O[C@H]1CN(C)Cc1ccc(Cl)c(Cl)c1	active
COc1ccc(S(=O)(=O)Nc2cccc3c2O[C@H](CN(C)C(=O)Nc2c(C)noc2C)[C@@H](C)CN([C@H](C)CO)C3=O)cc1	active
Cc1noc(C)c1S(=O)(=O)Nc1ccc2c(c1)C(=O)N([C@@H](C)CO)C[C@@H](C)[C@@H](CN(C)CC1CCCCC1)OCCCC[C@@H](C)O2	inactive
CC(C)NCC(O)c1ccc(NS(C)(=O)=O)cc1.Cl (stereo not given)	inactive
C[C@H](CO)N1C[C@H](C)[C@@H](CN(C)C(=O)Nc2ccccc2)Oc2ccc(NS(=O)(=O)c3cn(C)cn3)cc2C1=O	inactive
C[C@H](CO)N1C[C@H](C)[C@H](CN(C)Cc2ccc(-c3ccccc3)cc2)Oc2ccc(NC(=O)Nc3ccc(C(F)(F)F)cc3)cc2CC1=O	active
CC(C)NC(=O)N(C)C[C@@H]1OCCCC[C@H](C)Oc2ccc(NC(=O)Nc3cccc4ccccc34)cc2C(=O)N([C@@H](C)CO)C[C@H]1C	inactive
Cc1ccc(S(=O)(=O)Nc2ccc3c(c2)CC(=O)N([C@H](C)CO)C[C@H](C)[C@@H](CN(C)Cc2ccc(-c4ccccc4)cc2)O3)cc1	active
C[C@@H]1CCCCO[C@@H](CN(C)CC2CC2)[C@H](C)CN([C@@H](C)CO)C(=O)c2cc(NC(=O)NC3CCCCC3)ccc2O1	inactive
CC[C@@]1(O)C[C@H](O[C@H]2C[C@H](N(C)C)[C@H](O[C@H]3C[C@H](O)[C@H](O[C@H]4CCC(=O)[C@H](C)O4)[C@H](C)O3)[C@H](C)O2)c2c(cc3c(c2O)C(=O)c2c(O)cccc2C3=O)[C@H]1C(=O)OC	active
COc1ccc2c(c1)OC1COc3cc(OC)c(OC)cc3C1C2=O (stereo not given)	active
COc1cccc(S(=O)(=O)N[C@H]2CC[C@@H](CC(=O)NC3CCC3)O[C@H]2CO)c1	inactive
C[C@@H]1CN([C@H](C)CO)C(=O)Cc2cc(NC(=O)Nc3cccc4ccccc34)ccc2O[C@H]1CN(C)Cc1ccccc1	inactive
COc1ccc(S(=O)(=O)Nc2ccc3c(c2)C(=O)N([C@H](C)CO)C[C@H](C)[C@@H](CN(C)CC2CCCCC2)OCCCC[C@H](C)O3)cc1	inactive
COc1ccc(S(=O)(=O)Nc2ccc3c(c2)C(=O)N([C@H](C)CO)C[C@H](C)[C@H](CN(C)Cc2ccc(C(=O)O)cc2)OCCCC[C@@H](C)O3)cc1	inactive
COc1ccc(NC(=O)Nc2ccc3c(c2)C(=O)N([C@@H](C)CO)C[C@@H](C)[C@@H](CN(C)Cc2ccc(C(=O)O)cc2)OCCCC[C@@H](C)O3)cc1	inactive
CC(C)NC(=O)Nc1ccc2c(c1)C(=O)N([C@@H](C)CO)C[C@H](C)[C@@H](CN(C)Cc1ccc(-c3ccccc3)cc1)O2	inactive
O=C1CN(S(=O)(=O)Cc2ccccc2)C[C@H]2[C@H](c3ccc(C#Cc4ccc(F)cc4)cc3)[C@@H](CO)N12	inactive

SMILES	cytotoxicity call
C[C@@H]1CCCCO[C@@H](CN(C)Cc2ccc(C(=O)O)cc2)[C@H](C)CN([C@H](C)CO)C(=O)c2cc(NC(=O)CCC(F)(F)F)ccc2O1	active
C[C@H]1CN([C@@H](C)CO)C(=O)c2cc(NC(=O)Nc3ccc(C(F)(F)F)cc3)ccc2O[C@H]1CN(C)S(C)(=O)=O	inactive
COc1nc(C#N)nc(N2CCCCC2)n1	inactive
O=C(C[C@H]1C[C@@H]2c3cc(NC(=O)NC4CCCC4)ccc3O[C@@H]2[C@H](CO)O1)NCc1ccc(-c2ccccc2)cc1	active
C[C@H](CO)N1C[C@H](C)[C@H](CN(C)C(=O)Nc2ccc(C(F)(F)F)cc2)OCCCC[C@H](C)Oc2ccc(NC(=O)Nc3ccc4c(c3)OCO4)cc2C1=O	inactive
C[C@H](CO)N1C[C@H](C)[C@H](CN(C)Cc2ccc3c(c2)OCO3)OCCCC[C@H](C)Oc2ccc(NS(=O)(=O)c3ccccc3)cc2C1=O	inactive
COc1cc(-c2cc(=O)c3c(s2)N(c2ccc(OC)c(OC)c2)[C@@H](c2ccc(O)c(OC)c2)CC3=O)ccc1O	inactive
C[C@@H]1CN([C@@H](C)CO)C(=O)c2cc(NC(=O)Cc3cn(C)c4ccccc34)ccc2O[C@@H]1CN(C)CC1CCCCC1	inactive
O=C(NCCN1CCOCC1)[C@@H]1c2ccccc2C(=O)N(C2Cc3ccccc3C2)[C@H]1c1ccc(CO)cc1	inactive
C[C@H]1CCCCO[C@H](CN(C)S(=O)(=O)c2ccc(Cl)cc2)[C@@H](C)CN([C@@H](C)CO)C(=O)c2cc(NC(=O)NC3CCCCC3)ccc2O1	inactive
CCNC(=O)c1cccc(NS(C)(=O)=O)c1	inactive
COc1ccc(S(=O)(=O)N(C)C[C@H]2Oc3ccc(NS(=O)(=O)c4cn(C)cn4)cc3C(=O)N([C@H](C)CO)C[C@@H]2C)cc1	inactive
C[C@H](CO)N1C[C@H](C)[C@H](CN(C)Cc2ccc(Cl)c(Cl)c2)Oc2c(NC(=O)Nc3ccccc3)cccc2C1=O	inactive
C[C@@H]1CN([C@@H](C)CO)C(=O)c2cc(NS(=O)(=O)c3cccs3)ccc2O[C@@H](C)CCCCO[C@@H]1CN(C)C(=O)Nc1cccc2ccccc12	inactive
C[C@@H]1CCCCO[C@@H](CN(C)Cc2ccc3c(c2)OCO3)[C@H](C)CN([C@@H](C)CO)C(=O)c2cc(NS(=O)(=O)c3ccccc3)ccc2O1	inactive
COc1ccc(NC(=O)N(C)C[C@@H]2Oc3ccc(NS(=O)(=O)c4cn(C)cn4)cc3CC(=O)N([C@H](C)CO)C[C@H]2C)cc1	inactive
C[C@H]1CN([C@@H](C)CO)C(=O)c2cc(NC(=O)Nc3ccc(F)cc3)ccc2O[C@H]1CN(C)Cc1ccc(Oc2ccccc2)cc1	inactive
O=C1NC(=O)[C@H]2[C@@H]1[C@H](c1ccccc1)N1[C@@H]3C(=O)NC(=O)[C@@H]3[C@H](c3ccccc3)N21	inactive
C[C@@H]1CN([C@H](C)CO)C(=O)c2cccc(NC(=O)Nc3ccc(C(F)(F)F)cc3)c2O[C@@H]1CN(C)Cc1ccc(-c2ccccc2)cc1	active
C[C@@H]1CCCCO[C@@H](CN(C)S(=O)(=O)c2ccc(Cl)cc2)[C@@H](C)CN([C@H](C)CO)C(=O)c2cc(NC(=O)NC3CCCCC3)ccc2O1	inactive
CCCNC(=O)Nc1ccc2c(c1)C(=O)N(C)C[C@@H](OC)[C@@H](C)CN(Cc1ccc(-c3ccccn3)cc1)[C@@H](C)CO2	inactive
Cc1noc(C)c1NC(=O)Nc1ccc2c(c1)C(=O)N([C@H](C)CO)C[C@H](C)[C@H](CN(C)Cc1ccccc1)OCCCC[C@H](C)O2	inactive
C[C@@H]1CCCCO[C@@H](CN(C)C(=O)Cc2ccccc2)[C@H](C)CN([C@H](C)CO)C(=O)c2cc(NC(=O)Nc3ccc(F)cc3)ccc2O1	active
